{"source": "the supplement of paper PMC11417369", "note": "Whole data set: some 25,000 sequences, median “ln(normalized median fluorescence intensity)” near 7.1, cut for the highest 2% near 10. This excerpt belongs to a sample that is enriched for the highest values."}
{"test_system": "PfSIP2 AP2 domain 1 (GST-tagged)", "test": "gcPBM binding intensity (ln(normalized median fluorescence intensity)); higher = stronger DNA binding", "summary_of_the_method": "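The binding buffer was 1× PBS containing 1% milk, 0.2 mg/ml BSA, 0.5% salmon testes DNA and 0.03% Triton X-100. In it, GST-tagged P. falciparum DNA-binding domains expressed in E. coli were applied for 1 h to an Agilent 4 × 180k array of primer-extended double-stranded 36-bp intergenic genomic probes plus negative controls. Binding intensity, read with Alexa488 anti-GST antibody and a 488 nm scan, is the highest Masliner-normalised natural-log median intensity across replicate spots of either probe orientation.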"}
{"sequence": "TATATATATATACATTGTACATTATTGATTATAACA [XGTACX_site1678]", "gcPBM binding intensity (ln)": 9.52}
{"sequence": "TCTGTATATTTCGCGCGTACGAACAAATTGATAATT [XGTACX_site7965]", "gcPBM binding intensity (ln)": 7.11}
{"sequence": "TTTATATTTATCCAAAGTACTTTTTAAAAACATACC [XGTACX_site4518]", "gcPBM binding intensity (ln)": 7.36}
{"sequence": "ATGTTTGAGCCTAAGGTGCATATAAAAATATATGTG [GTGCAC_site9690]", "gcPBM binding intensity (ln)": 10.7}
{"sequence": "ATATATATATATCACCGTACTTATATAATAACATGA [XGTACX_site4398]", "gcPBM binding intensity (ln)": 9.36}
{"sequence": "TTAAATATTTTTAGAGTGCATGTAATAAAAATATAA [GTGCAC_site9414]", "gcPBM binding intensity (ln)": 10.2}
{"sequence": "TTTATTAATAATTATACACACATATAAAATGAATAA [CACACA_site1359]", "gcPBM binding intensity (ln)": 7.01}
{"sequence": "AAAACAATAATATACTGTACATATATATAATAACAT [XGTACX_site6188]", "gcPBM binding intensity (ln)": 7.13}
{"sequence": "ATTAGTTTACACATATGTACATATATTACAACAAAA [XGTACX_site275]", "gcPBM binding intensity (ln)": 7.34}
{"sequence": "AATAATAAAATAAAGGCATGCACAATATGCTATAAA [TGCATGCA_site645]", "gcPBM binding intensity (ln)": 7.49}
{"sequence": "TTTTCATATTATAGTGCACACAAAAATATATATATG [CACACA_site8929]", "gcPBM binding intensity (ln)": 10.8}
{"sequence": "TGAAATTTTATTAATGTGCACATATATTTATTGTTC", "gcPBM binding intensity (ln)": 8.56}
{"sequence": "TTTTGTTTTTAGTTTATACACACCATATTAATATAA [CACACA_site3102]", "gcPBM binding intensity (ln)": 7.27}
{"sequence": "TATATAGAGAGATATGCACACTGTATGAATGCCCCC [CACACA_site5476]", "gcPBM binding intensity (ln)": 9.53}
{"sequence": "AAATTAAATAAATTTACACACTAAAAATTACATATA [CACACA_site1054]", "gcPBM binding intensity (ln)": 6.88}
{"sequence": "TTCTTTGTAGTATATTAACACACAACTGTTTATAAT [CACACA_site9305]", "gcPBM binding intensity (ln)": 7.27}
{"sequence": "TTATAATTTTAATGTGCACACAATTAAAATATTATA [CACACA_site5172]", "gcPBM binding intensity (ln)": 9.21}
{"sequence": "AAAAAAAAAAAAAATACACACATATTTTATAGGGGA [CACACA_site3261]", "gcPBM binding intensity (ln)": 7.19}
{"sequence": "ATTCATTTACCAATGGTGCAATATATTTTTATAATG", "gcPBM binding intensity (ln)": 10.3}
{"sequence": "TTTATTTTGTTTATGGTGCATTTTATGTAAATATAT", "gcPBM binding intensity (ln)": 10.8}
{"sequence": "AATTTTTTTTTTTTTTTTTCTTTTGTAATAAACCAT [XGTACX_negctrl_site334]", "gcPBM binding intensity (ln)": 6.92}
{"sequence": "AAAATTATACACACACGTACATATAAATAGAAATAT [XGTACX_site1753]", "gcPBM binding intensity (ln)": 7.12}
{"sequence": "GTTATAATTGAACTAGTGCATAAATATATTTTAATT [GTGCAC_site9851]", "gcPBM binding intensity (ln)": 9.01}
{"sequence": "GTATTCATGCTAAAGGTGCAATAATTTTTATAATAA [GTGCAC_site9603]", "gcPBM binding intensity (ln)": 10.9}
{"sequence": "AGAATAATAAAATGGGTGCAATAGTTTTTTTTTTTT [GTGCAC_site9823]", "gcPBM binding intensity (ln)": 10.4}
{"sequence": "AAAAAAAAAAAAAAAGTGCATTAATAAATTTTAATA", "gcPBM binding intensity (ln)": 9.57}
{"sequence": "CATGTATGTACCATGGTGCAACAATATTTTTAACAA [GTGCAC_site9597]", "gcPBM binding intensity (ln)": 10.6}
{"sequence": "AATTCATTTTACCCATGTACACAATTATATTTTATA [XGTACX_site4127]", "gcPBM binding intensity (ln)": 7.23}
{"sequence": "GTTATATTTAAAATAGTGCAATAAAAATAATAATAT", "gcPBM binding intensity (ln)": 8.42}
{"sequence": "ATATATCATGCCAAGGGTACAAATGTGTAGTTGAAA [XGTACX_site2820]", "gcPBM binding intensity (ln)": 7.16}
{"sequence": "ATATATAAAAAATGTGGTACATTCATTTATTATACA [XGTACX_site3495]", "gcPBM binding intensity (ln)": 6.96}
{"sequence": "AAAGGTTTATATGATACACACATAAGTGATCAGGTT [CACACA_site190]", "gcPBM binding intensity (ln)": 6.75}
{"sequence": "AAAATTAAAAATAACACACACATATTTATATTTATA [CACACA_site7329]", "gcPBM binding intensity (ln)": 6.87}
{"sequence": "TATTATATATTAAATGCATGTAAAAATAATATTAAA [TGCATGCA_site643]", "gcPBM binding intensity (ln)": 7.02}
{"sequence": "AATGTACACGCACCCACACACAAACAAATATAAATA [CACACA_site7319]", "gcPBM binding intensity (ln)": 10.3}
{"sequence": "ATATATGACTAATAAAGTACATACTTCATATAATTA [XGTACX_site6699]", "gcPBM binding intensity (ln)": 7.06}
{"sequence": "GAATATGAATATTTGCGTACTTATATAACTGTTCTA [XGTACX_site883]", "gcPBM binding intensity (ln)": 6.83}
{"sequence": "TATGGGTTTATATAGGTGCAATATATGTATATATAA", "gcPBM binding intensity (ln)": 10.2}
{"sequence": "ATATATCATATTATAGTGCATTTATAATAATATTAT", "gcPBM binding intensity (ln)": 9.33}
{"sequence": "TTTTTTTTTATAAATACACACGTACGGGTGCATAAC [CACACA_site8444]", "gcPBM binding intensity (ln)": 11.3}
{"sequence": "TTATAAAGAATTAGGAGTACAAATGCATATATAATA [XGTACX_site6580]", "gcPBM binding intensity (ln)": 7.3}
{"sequence": "CATATATAAATATATACACACATATATATATATATA [CACACA_site1365]", "gcPBM binding intensity (ln)": 9.43}
{"sequence": "AAGGAGCCTATGAACACACACATGTACATATATTAA [CACACA_site4084]", "gcPBM binding intensity (ln)": 7.03}
{"sequence": "TTAAAAATAAATTCATGTACATAATATATATATATA [XGTACX_site7908]", "gcPBM binding intensity (ln)": 9.25}
{"sequence": "TTCTTCAATATATTCTTACACACTTAAAAAAAAAAA [CACACA_site228]", "gcPBM binding intensity (ln)": 7.5}
{"sequence": "TATAAGGCAATAATAGTGCACTAAGATATATAATGA", "gcPBM binding intensity (ln)": 10.6}
{"sequence": "ATATTACACATATATGCACACATTGTAGTTATTTAT [CACACA_site8843]", "gcPBM binding intensity (ln)": 9.43}
